Screens deposited in PubChem by National Center for Advancing Translational Sciences (NCATS).
Rows were chosen to be rich in hits. Some 1.3% of all compounds tested hit in one or more screens of this group.
EPAC2 agonist: agonists of human EPAC2 (RAPGEF4). Q8WZA2. EPAC2 activation, biochemical qHTS; response scale: 100% = 6.5 mM cAMP response. Potency, µM (doses to about 154 µM), inactives show at the top dose activation, actives largely listed as activators. 360,000 compounds, 0.079% hits; further: nearly all actives have a fitted effect of over 50% in size
Target sequence (Q8WZA2 whole entry, looked up): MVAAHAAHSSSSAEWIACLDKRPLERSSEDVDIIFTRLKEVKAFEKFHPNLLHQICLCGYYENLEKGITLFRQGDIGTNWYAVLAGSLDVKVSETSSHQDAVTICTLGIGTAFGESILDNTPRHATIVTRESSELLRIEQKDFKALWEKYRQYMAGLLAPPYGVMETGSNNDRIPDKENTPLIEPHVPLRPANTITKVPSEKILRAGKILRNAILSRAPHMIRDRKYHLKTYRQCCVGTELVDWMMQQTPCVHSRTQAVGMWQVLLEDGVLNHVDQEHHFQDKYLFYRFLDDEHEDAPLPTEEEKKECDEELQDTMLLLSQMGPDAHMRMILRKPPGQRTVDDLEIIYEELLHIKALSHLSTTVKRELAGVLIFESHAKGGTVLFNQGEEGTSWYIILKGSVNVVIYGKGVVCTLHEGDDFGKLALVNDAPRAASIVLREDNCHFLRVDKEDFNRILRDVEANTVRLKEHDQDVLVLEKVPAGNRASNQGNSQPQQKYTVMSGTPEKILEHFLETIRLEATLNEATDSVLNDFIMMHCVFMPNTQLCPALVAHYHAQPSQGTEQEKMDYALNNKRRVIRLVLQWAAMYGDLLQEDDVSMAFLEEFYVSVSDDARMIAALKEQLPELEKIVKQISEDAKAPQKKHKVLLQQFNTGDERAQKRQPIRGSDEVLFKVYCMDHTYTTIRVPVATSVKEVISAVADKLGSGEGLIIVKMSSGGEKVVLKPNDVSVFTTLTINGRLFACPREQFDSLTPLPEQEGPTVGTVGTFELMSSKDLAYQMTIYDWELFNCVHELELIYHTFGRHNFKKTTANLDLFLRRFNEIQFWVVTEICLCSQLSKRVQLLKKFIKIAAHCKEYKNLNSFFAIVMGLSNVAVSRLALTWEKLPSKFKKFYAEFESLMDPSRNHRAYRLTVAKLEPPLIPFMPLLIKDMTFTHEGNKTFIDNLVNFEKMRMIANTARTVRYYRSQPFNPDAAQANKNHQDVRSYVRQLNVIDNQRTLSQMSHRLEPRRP
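Exchange assay: 100 nM EPAC2 with 250 nM Rap1B-BODIPY-GDP and 50 uM GDP. Fluorescence (ex 480/em 540 nm) read every 5 min for 30 min at room temperature. Data normalized to 6.5 mM cAMP as agonist control.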
EPAC2 antag: blocks human EPAC2 exchange factor | Potency, µM (titrated, usually from 114 µM), inactives show top-dose activity, negative = inhibition, most hits filed as inhibitors | EPAC2 GEF exchange of Rap1B-BODIPY-GDP, fluorescence | Q8WZA2 | 360,000 compounds, 0.18% hits | AID 720708; further: on the % scale 0 is the no-effect control and ±100 the full control effect; nearly all actives have a fitted effect of over 45% in size
EPAC1 antagonist: EPAC1 (human) antagonism; O95398; EPAC1 GEF assay, Rap1b-BODIPY-GDP exchange fluorescence; Potency, µM (series often up to 115 µM), for inactives: at the top dose activity change, negative = inhibition, most hits filed as inhibitors; 360,000 compounds, 0.14% hits; AID 720709;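 further: plate controls were vehicle for no effect and positive control for full effect; nearly all actives have a fitted effect of over 50% in size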
RGS4 inh: blocks human RGS4-accelerated GTP hydrolysis; P49798; Transcreener GDP fluorescence polarization, RGS4-accelerated GTP hydrolysis; Potency, µM (highest dose often 114 µM), inactives show at the top dose activity change, negative = inhibition, actives largely listed as inhibitors; 390,000 compounds, 0.039% hits; AID 504845; further: on the % scale 0 is the no-effect control and ±100 the full control effect; nearly all actives have a fitted effect of over 75% in size
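MLSMR compounds (23 nl, pin-transferred) preincubated 10 min at room temperature with a 500nM (2x) first reagent, then RGS4 at 900nM (2x) plus Transcreener GDP mix added; fluorescence polarization (620/688 nm) read before and after 90 min at 30 °C.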
BRCA1 expr up: BRCA1 expression activation. MCF7-BRCA1-FFLuc reporter, luminescence, 48 h; response scale: scaled: vehicle 0%, 10 µM genistein 100%. Potency, µM (doses to about 46.1 µM), for inactives: at the top dose activation, hits mostly activators. 380,000 compounds, 1.1% hits. AID 624202; further: nearly all actives have a fitted effect of over 80% in size
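Activators of BRCA1 expression were detected as increased firefly luciferase luminescence in engineered MCF7 cells after 48 h compound incubation. Signals were scaled to genistein 10 microM as full activation.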
EPAC1 ag: activates human EPAC1 exchange factor; O95398; EPAC1 agonist qHTS, biochemical assay; response scale: 100% = response to 6.5 mM cAMP; Potency, µM (titrated, usually from 154 µM), inactives show at the highest dose activation, actives largely listed as activators; 360,000 compounds, 0.073% hits; AID 720707; further: nearly all actives have a fitted effect of over 60% in size
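Read-out is the fluorescence drop as BODIPY-GDP leaves Rap1B (480 nm excitation, 540 nm emission), recorded every 5 minutes over 30 minutes. Reactions held 100 nM EPAC1, 250 nM Rap1B–BODIPY-GDP and 50 uM GDP, with 6.5 mM cAMP setting full activation.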
* hit, by the source's call; ? = inconclusive; . = no result given; [ ] = remark or other dose. The call rests on the fitted dose curve; in most records, active means well fitted curve in the direction sought with a large enough effect; inconclusive means small, poorly fitted or top-dose-only effect, or another doubt; inactive means no such curve, though single readings can be large; an effect the other way counts as inactive or inconclusive. Potency means the concentration at half of the fitted maximal effect.

SMILES | EPAC2 agonist | EPAC2 antag | EPAC1 antagonist | RGS4 inh | BRCA1 expr up | EPAC1 ag
CCN(CC)c1ccc2cc(-c3nc4ccccc4[nH]3)c(=O)oc2c1 | 7% | 229% | 53% | -9% | 24% | ?
Cc1cccc(-n2cnc(C(=O)O)c2)n1 | -3% | 2% | -12% | -17% | -2% | 1%
CCN1C(=O)N(S(=O)(=O)c2ccc(C)cc2)[C@@H](c2ccccc2)C(C(=O)OC)=C1C | 14% | -18% | 5% | -13% | -52% | 0%
CSc1ccccc1OCc1cc(C(=O)NC2CCOC2)no1 (configuration not stated) | -2% | -20% | 4% | -7%[56.9 µM] | 13µM* | 10%
Cc1ccc(F)cc1NC(=O)CCC(=O)c1cccs1 | -12% | 6% | 0% | -7% | -4% | -2%
Cn1c(=O)cc(SCC(=O)N2CCN(c3ccc(F)cc3)CC2)c2ccc(Cl)cc21 | . | . | . | -3% | . | .
CS/C(Nc1cc(Cl)ccc1Cl)=C(/C#N)C(=O)c1ccco1 | 3% | -4% | 50µM* | 22% | -9% | -9%
O/N=C/c1ccc(OCc2ccccc2F)c(Cl)c1 | 16% | -18% | ? | 19% | 2.8µM* | 13%
COc1cc(/C=C2\SC(=S)N(C(C(=O)O)c3ccccc3)C2=O)ccc1O (configuration not stated) | -5% | ? | ? | -9% | 1% | -12%
O=C(NCc1cccs1)c1ccc(N2CCCCC2)nc1 | 6% | 3% | -4% | -12% | 7.9µM* | 6%
O=C(c1ncc[nH]1)c1ccccc1C(=O)N1CCOCC1 | 6% | 12% | 8% | -17% | 3% | 5%
COc1cc(CNn2cn[nH]c2=S)cc(Cl)c1OCc1ccccc1 | 12% | -6% | -3% | -37% | -8% | 12%
O=c1c2ccccc2nnn1-c1ccc(Br)cc1 | -3% | -4% | -2% | -8% | 4.5µM* | -4%
Cc1ccsc1/C=N/NC(=O)c1ccccn1 | 2% | 6% | -5% | 7% | ? | -5%
COc1ccc(OCc2ccc(/C=N\NC(=O)c3sccc3C)o2)cc1 | 16% | -1% | 15% | 3% | 13µM* | 7%
COc1cccc(C(=O)Nc2nc3c(s2)CN(C)CC3)c1 | 2% | -1% | -2% | 33% | 14µM* | 5%
CC(=O)c1ccc(NC(=O)C2CCN(S(=O)(=O)c3cccs3)CC2)cc1 | 1% | 2% | 6% | -11% | 8.9µM* | -7%
Clc1ccc(OCc2noc(-c3ccsc3)n2)c(Cl)c1 | 8% | -11% | -10% | 4% | 3.5µM* | -2%
O=C(CN1CCN(c2ccccc2)CC1)Nc1ccc(-n2cnnn2)cc1 | 5% | -3% | 11% | 5% | -2% | -2%
COc1cc(NC(=O)c2c(OC)cccc2OC)ccc1NC(=O)c1cc2ccccc2o1 | 10% | 5% | -8% | 2% | 11µM* | 0%
CCOC(=O)c1cnc2c(C)c(Cl)ccc2c1NCCc1ccccc1 | . | . | . | 6% | . | .
CCCN(CCC)S(=O)(=O)c1ccc(NC(=O)Cc2cccs2)cc1 | 4% | -13% | -20% | ? | -62% | 28%
Cc1ccc(Nc2nnc(-c3ccc4c(c3)OCO4)o2)c(C)c1 | -1% | -12% | -12% | -40% | 10µM* | 1%
CCCCOC(=O)Nc1ccc(C(C)C)cc1 | -1% | -5% | -8% | 2% | 11µM* | -1%
CC(C)(C)c1cc2nc(NCCc3ccc(S(N)(=O)=O)cc3)ccn2n1 | 1% | 4% | -24% | . | 22% | -9%
SMILES | EPAC2 agonist | EPAC2 antag | EPAC1 antagonist | RGS4 inh | BRCA1 expr up | EPAC1 ag
CN1CC=C2C(C#N)=C(N)C(C#N)(C#N)C(c3ccsc3)C2C1 (configuration not stated) | ? | -25% | ? | -2%[11.4 µM] | 0% | 63µM*
Cc1csc2c(N3CCCCC3)ncnc12 | 10% | 1% | -7% | 18% | 11µM* | -2%
CN(c1nc(-c2ccc(Br)cc2)cs1)C1CCS(=O)(=O)C1 (configuration not stated) | 14% | -5% | -6% | 6% | 11µM* | 4%
COc1ccc(C(=O)N/N=C\c2ccoc2)cc1 | 2% | -4% | 1% | 13% | ? | -8%
CCC(Oc1ccccc1)C(=O)Nc1ccccc1N1CCCC1 (configuration not stated) | 13% | 50µM* | -25% | 9% | -10% | 9%
c1cncc(CSc2ccc(-c3cccs3)nn2)c1 | 5% | -4% | -6% | 12% | 10µM* | 11%
NS(=O)(=O)c1cccc(NC(=O)CSc2nc3ccccc3[nH]2)c1 | 15% | 4% | -24% | 7% | 48% | 2%
CCCCOc1ccc(C(=O)N=c2sccn2C)cc1OC | 5% | -5% | 12% | -15% | 4µM* | 7%
O=c1c2ccccc2nc2ccc(NCc3ccco3)nn12 | 7% | 12% | -3% | -28% | 3.5µM* | 5%
COc1ccc(F)c(CN2CCCC(CO)(Cc3cccc(Cl)c3)C2)c1 (configuration not stated) | 11% | -9% | -11% | -4% | -20% | 8%
Clc1ccc(-c2nc(Cc3ccccc3)no2)cc1 | 0%[15.6 µM] | 1% | -2% | 17% | ? | 10%
Cc1cccc(C)c1Nc1c(-c2cccs2)nc2ncccn12 | . | . | . | 23% | 0% | .
CC(=O)N(C)c1ccc(NC(=O)c2ccco2)cc1 | -9% | 6% | 3% | -10% | 6.3µM* | -3%
Cc1ccc(NC(=S)/C(C#N)=C2/Nc3ccccc3S2)cc1 | -5% | 20µM* | ? | . | -84% | 2%
O=C(NC1CCCC1)C1CCCN1C(=O)Nc1ccccc1 (configuration not stated) | -7% | 10% | -1% | -15%[11.4 µM] | 3% | -1%
Cc1ccc(C(=O)NC2(O)C(=O)c3ccccc3C2=O)cc1C | 23% | -27% | ? | -27% | 0% | 3%
CC(C)Oc1ccc(Nc2ncnc3ccccc23)cc1 | 7% | 25% | -1% | -14% | 2.5µM* | -1%
